The source of these data is PubChem BioAssay (Tox21).

Results filed as inconclusive are left out. The source made the active and inactive calls. Unless noted, calls follow the shape of the dose curve; as a rule, active = well fitted curve in the direction sought with a large enough effect in the repeat runs; inconclusive = weak or mixed curves; inactive = no such curve, though single readings can be large; an effect the other way counts as inactive or inconclusive.

Experiment [1] can be described thus: qHTS assay to identify small molecule antagonists of the thyroid receptor (TR) signaling pathway - cell viability counter screen (AID 743064). Also: nearly all actives have a fitted effect of over 50% in size. Also: potency is read from the fitted curve at half-maximal effect. Put shortly:
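In rat pituitary GH3.TRE-Luc reporter cells co-exposed to compound and 1 nM T3 for 23.5 h, cytotoxicity was assessed with CellTiter-Fluor in the same wells, read by fluorescence.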

Experiment [2] addresses Estrogen receptor (Homo sapiens) (UniProt P03372). In words: qHTS assay to identify small molecule antagonists of the estrogen receptor alpha (ER-alpha) signaling pathway (AID 743069; active = well fitted curve in the direction sought with a large enough effect in the signal ratio in the repeat runs, not every such curve was filed as active; the % refers to the signal ratio). The procedure, abridged: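 A 17beta-estradiol challenge was applied right after compound transfer to ER-alpha-UAS-bla HEK293 cells previously kept in charcoal-stripped serum. Plates stood 18 hr at 37C and 5% CO2; fluorescence was read following 2 hr FRET substrate loading at room temperature.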

Experiment [3] in a line: qHTS assay to identify small molecule antagonists of the estrogen receptor alpha (ER-alpha) signaling pathway - cell viability counter screen (AID 743074; calls by dose curve;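 also: HEK293 cells carrying ER-alpha-UAS-bla reporter stimulated with 17beta-estradiol; nearly all actives have a fitted effect of over 45% in size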).
Experiment [4] addresses Estrogen receptor (Homo sapiens) (UniProt P03372). As to the kind of experiment: qHTS assay to identify small molecule agonists of the estrogen receptor alpha (ER-alpha) signaling pathway (AID 743075; calls by dose curve;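 also: HEK293 GripTite cells with ER-alpha and UAS-driven beta-lactamase reporter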; also: potency is read from the fitted curve at half-maximal effect).
Experiment [5] has the same target. As to the kind of experiment: qHTS assay to identify small molecule agonists of the estrogen receptor alpha (ER-alpha) signaling pathway using the BG1 cell line (AID 743079). Also: nearly all actives have a fitted effect of over 20% in size. Also: potency is read from the fitted curve at half-maximal effect. As to conditions: BG1Luc4E2 cells, ERE-luciferase agonist, 22 h; activation: at 70.3 µM (top of the series).
Experiment [6] in a line: qHTS assay to identify small molecule antagonists of the estrogen receptor alpha (ER-alpha) signaling pathway using the BG1 cell line (AID 743080; calls by dose curve;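 also: BG1 cells stimulated with 17beta-estradiol alongside compound; nearly all actives have a fitted effect of over 25% in size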). The procedure, abridged: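 After 5 days in phenol-red-free 10% charcoal-stripped FBS medium, BG1-Luc-4E2 cells were seeded, left 24 h at 37 C, co-treated with compounds and 17beta-estradiol for 21.5 h, then assayed for viability and luciferase.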

A short description of experiment [7]: qHTS assay to identify small molecule antagonists of the estrogen receptor alpha (ER-alpha) signaling pathway using the BG1 cell line - cell viability counter screen (AID 743081).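 Also: compound given together with 17beta-estradiol as the ER stimulus; nearly all actives have a fitted effect of over 45% in size.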
In another experiment the target is Aromatase (Homo sapiens) (UniProt P11511). In words: qHTS assay to identify aromatase inhibitors (AID 743083). Also: nearly all actives have a fitted effect of over 55% in size.
Aromatase (Homo sapiens), sequence (P11511 whole entry, looked up): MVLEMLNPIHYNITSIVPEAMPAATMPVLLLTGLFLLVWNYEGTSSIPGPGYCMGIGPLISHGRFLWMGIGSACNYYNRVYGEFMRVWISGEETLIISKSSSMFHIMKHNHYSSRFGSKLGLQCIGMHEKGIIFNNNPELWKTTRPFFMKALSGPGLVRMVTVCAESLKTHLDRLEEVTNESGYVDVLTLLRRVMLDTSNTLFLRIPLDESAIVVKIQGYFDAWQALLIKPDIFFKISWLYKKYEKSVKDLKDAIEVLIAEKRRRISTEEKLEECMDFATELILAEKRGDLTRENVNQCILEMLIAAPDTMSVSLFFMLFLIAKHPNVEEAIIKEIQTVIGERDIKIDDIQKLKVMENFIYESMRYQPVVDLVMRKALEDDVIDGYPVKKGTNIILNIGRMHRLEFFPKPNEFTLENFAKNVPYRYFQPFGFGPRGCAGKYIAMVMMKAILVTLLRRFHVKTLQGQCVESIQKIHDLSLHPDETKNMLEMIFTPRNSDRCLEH
Experiment [8] is described as follows: qHTS assay to identify aromatase inhibitors - cell viability counter screen (AID 743084).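 Also: cells stimulated with testosterone during compound exposure; nearly all actives have a fitted effect of over 55% in size.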 Also: potency is read from the fitted curve at half-maximal effect.
The target of experiment [9] is Aryl hydrocarbon receptor (Homo sapiens) (UniProt P35869). In words: qHTS assay to identify small molecule that activate the aryl hydrocarbon receptor (AhR) signaling pathway (AID 743085).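 Also: HG2L7.5c1 human HepG2 liver cells with stably integrated DRE-driven firefly reporter; nearly all actives have a fitted effect of over 15% in size.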 Put shortly:
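AhR agonist activity is inferred from enhanced light output of a DRE-controlled firefly luciferase reporter in HepG2 cells, measured with ONE-Glo following 24 h treatment at 37C.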

Experiment [10] is described as follows: qHTS assay to identify small molecule that activate the aryl hydrocarbon receptor (AhR) signaling pathway - cell viability counter screen (AID 743086).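 Also: HepG2 liver cells carrying the AhR DRE luciferase reporter; nearly all actives have a fitted effect of over 45% in size.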 Put shortly: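 HepG2-AhR-luc (HG2L7.5c1) cells, 4000/well, were preincubated 5 h at 37C, exposed to compound in qHTS format for 24 hr at 37C, then given CellTiter-Fluor for 30 min; viability was read as fluorescence in the reporter wells.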

Experiment [11] addresses Peroxisome proliferator-activated receptor gamma (Homo sapiens) (UniProt P37231). In words: qHTS assay to identify small molecule agonists of the peroxisome proliferator-activated receptor gamma (PPARg) signaling pathway (AID 743094; active = well fitted activation curve with a large enough effect in the signal ratio in the repeat runs, not every such curve was filed as active; the % refers to the signal ratio). Put shortly: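 Cell-based bla reporter, HEK293H background, PPARg-driven UAS. Pre-incubation 5 h, 37C, 5% CO2. Compound 17 h, 37C. Substrate 1 h RT; fluorescence.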

The target is the same in experiment [12]. In words: qHTS assay to identify small molecule antagonists of the peroxisome proliferator-activated receptor gamma (PPARg) signaling pathway (AID 743191; calls by dose curve; also: nearly all actives have a fitted effect of over 30% in size). Put shortly:
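GeneBLAzer PPARg UAS-bla HEK293H cells carrying a UAS-driven beta-lactamase reporter were plated at 3000 cells/well, preincubated 5 h at 37C, then given compound for 17 h at 37C; LiveBLAzer B/G FRET substrate was read after 1 h at room temperature.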

Experiment [13] in a line: qHTS assay to identify small molecule antagonists of the peroxisome proliferator-activated receptor gamma (PPARg) signaling pathway - cell viability counter screen (AID 743194). Also: nearly all actives have a fitted effect of over 55% in size. The procedure, abridged:
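PPARg-UAS-bla HEK293H cells were plated, rested 5 h at 37 C, then treated with compounds plus rosiglitazone (50 nM final) for 17 h at 37 C; viability was then read by CellTiter-Glo luminescence after 30 min at room temperature.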

The nature of experiment [14]: qHTS assay for small molecule agonists of the antioxidant response element (ARE) signaling pathway (AID 743202; active = well fitted activation curve with a large enough effect in the signal ratio in the repeat runs, not every such curve was filed as active; the % refers to the signal ratio). Put shortly:
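Following a 16 h, 37 C exposure of reporter HepG2 cells (ARE-driven beta-lactamase, 2,000 cells/well) to compounds, FRET substrate was applied for 2 h at room temperature and fluorescence intensity recorded.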

A short description of experiment [15]: qHTS assay for small molecule agonists of the antioxidant response element (ARE) signaling pathway - cell viability counter screen (AID 743203; calls by dose curve; also: nearly all actives have a fitted effect of over 55% in size). Put shortly: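 Measured in the same wells as the beta-lactamase ARE reporter, this read-out is CellTiter-Glo luminescence from HepG2 ARE-bla cells given compounds for 16 hrs.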
The nature of experiment [16]: qHTS assay for small molecule activators of the heat shock response signaling pathway - cell viability counter screen (AID 743209). Also: nearly all actives have a fitted effect of over 50% in size. The procedure, abridged:
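Same-well multiplex: after 2.5 h room-temperature incubation with LiveBLAzer B/G substrate and fluorescence reading, CellTiter-Glo reagent was added to HSE-bla HeLa cells that had received compound for 5 h at 37 C; luminescence read after 30 min.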

Experiment [17] is described as follows: qHTS assay for small molecule activators of the heat shock response signaling pathway (AID 743210; active = well fitted activation curve with a large enough effect in the signal ratio in the repeat runs, with a control signal flat, not every such curve was filed as active; the % refers to the signal ratio). Put shortly: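 Heat shock element–beta-lactamase HeLa reporter cells; qHTS with compounds for 5 h at 37 C; detection by FRET substrate fluorescence after 2.5 h at RT.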
A short description of experiment [18]: qHTS assay to identify small molecule antagonists of the thyroid receptor (TR) signaling pathway (AID 743065). Also: nearly all actives have a fitted effect of over 55% in size. Also: potency is read from the fitted curve at half-maximal effect. Put shortly:
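GH3.TRE-Luc rat pituitary cells carrying two TR response elements driving luciferase were plated for 4 h, given compound plus 1 nM T3 (final), and incubated 23.5 h at 37 C. ONE-Glo luminescence measured reporter inhibition; CellTiter-Fluor fluorescence tracked cytotoxicity.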

In experiment [19] the test system is thyroid hormone receptor (rat, GH3 cells). As to the kind of experiment: qHTS assay to identify small molecule agonists of the thyroid receptor (TR) signaling pathway (AID 743066; calls by dose curve).

Estrogen receptor (Homo sapiens), sequence (P03372 whole entry, looked up): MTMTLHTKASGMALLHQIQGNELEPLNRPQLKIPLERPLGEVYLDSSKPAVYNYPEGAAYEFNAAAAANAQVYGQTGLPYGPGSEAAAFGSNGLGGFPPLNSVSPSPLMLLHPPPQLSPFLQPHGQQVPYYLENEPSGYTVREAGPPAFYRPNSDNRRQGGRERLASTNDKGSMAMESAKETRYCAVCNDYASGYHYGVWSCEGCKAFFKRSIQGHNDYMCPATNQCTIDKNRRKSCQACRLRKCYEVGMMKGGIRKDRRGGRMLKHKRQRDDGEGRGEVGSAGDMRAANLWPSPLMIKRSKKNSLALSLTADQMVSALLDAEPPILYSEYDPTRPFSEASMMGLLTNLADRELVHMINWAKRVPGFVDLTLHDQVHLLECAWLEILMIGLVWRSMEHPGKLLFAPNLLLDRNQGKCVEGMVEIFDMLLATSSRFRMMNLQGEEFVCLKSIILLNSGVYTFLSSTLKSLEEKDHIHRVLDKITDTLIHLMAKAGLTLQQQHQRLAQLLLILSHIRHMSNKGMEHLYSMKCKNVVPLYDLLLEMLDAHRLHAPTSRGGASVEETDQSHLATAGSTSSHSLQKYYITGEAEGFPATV
Peroxisome proliferator-activated receptor gamma (Homo sapiens), sequence (P37231 whole entry, looked up): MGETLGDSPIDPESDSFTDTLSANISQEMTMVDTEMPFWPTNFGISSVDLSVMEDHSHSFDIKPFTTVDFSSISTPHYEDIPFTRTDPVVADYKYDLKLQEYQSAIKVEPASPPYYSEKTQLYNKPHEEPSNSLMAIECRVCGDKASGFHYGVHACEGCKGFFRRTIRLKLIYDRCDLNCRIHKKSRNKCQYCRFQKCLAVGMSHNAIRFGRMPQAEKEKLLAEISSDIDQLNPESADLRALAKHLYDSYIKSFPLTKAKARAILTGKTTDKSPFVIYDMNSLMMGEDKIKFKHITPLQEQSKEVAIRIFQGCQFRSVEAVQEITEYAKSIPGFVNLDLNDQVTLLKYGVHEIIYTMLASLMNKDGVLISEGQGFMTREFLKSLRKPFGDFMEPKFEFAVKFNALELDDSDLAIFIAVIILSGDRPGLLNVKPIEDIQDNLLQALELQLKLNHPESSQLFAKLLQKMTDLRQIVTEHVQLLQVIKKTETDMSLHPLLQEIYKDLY
Aryl hydrocarbon receptor (Homo sapiens), sequence (P35869 whole entry, looked up): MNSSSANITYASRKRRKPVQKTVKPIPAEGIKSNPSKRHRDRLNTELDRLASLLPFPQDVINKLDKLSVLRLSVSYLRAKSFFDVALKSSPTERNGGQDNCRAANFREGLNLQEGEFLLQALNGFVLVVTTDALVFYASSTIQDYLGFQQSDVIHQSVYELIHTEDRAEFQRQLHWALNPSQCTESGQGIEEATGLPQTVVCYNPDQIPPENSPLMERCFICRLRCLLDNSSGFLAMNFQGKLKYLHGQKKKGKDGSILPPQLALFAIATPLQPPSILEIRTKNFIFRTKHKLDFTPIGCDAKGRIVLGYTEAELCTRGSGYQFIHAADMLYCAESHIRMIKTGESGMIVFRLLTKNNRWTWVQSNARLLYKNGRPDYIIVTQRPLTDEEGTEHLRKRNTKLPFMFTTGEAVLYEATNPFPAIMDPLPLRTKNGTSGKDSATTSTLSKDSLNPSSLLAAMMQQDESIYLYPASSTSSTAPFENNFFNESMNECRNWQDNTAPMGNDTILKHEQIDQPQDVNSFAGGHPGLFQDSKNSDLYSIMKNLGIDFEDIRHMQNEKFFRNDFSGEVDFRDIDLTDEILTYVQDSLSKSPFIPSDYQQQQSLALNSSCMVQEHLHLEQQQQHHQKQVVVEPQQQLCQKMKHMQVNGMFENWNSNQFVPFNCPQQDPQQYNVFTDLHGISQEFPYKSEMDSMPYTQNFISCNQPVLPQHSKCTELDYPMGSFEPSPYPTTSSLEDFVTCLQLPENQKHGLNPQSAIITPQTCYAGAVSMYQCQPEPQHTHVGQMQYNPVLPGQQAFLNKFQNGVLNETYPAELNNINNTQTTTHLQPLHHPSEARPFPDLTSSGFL

With `CCC(=O)OC`, the Potency entry in experiment [1], in experiment [2], in [3], in experiment [4], in [5] and in experiment [6] was “inactive” in each case. In addition, the Potency entry (in experiment [7]; with Aromatase (Homo sapiens); in experiment [8]; in [9]; in experiment [10]; in experiment [11]) was “inactive” each time. Besides, the Potency entry in [12], in [13], in experiment [14], in experiment [15], in experiment [16] and in experiment [17] was “inactive” in each case.

For the molecule `CCOC(=O)[C@H](CCc1ccccc1)N[C@@H](C)C(=O)N(CC(=O)O)C1Cc2ccccc2C1`, the Potency entry in experiment [18], in experiment [2], in [4], in [5], in experiment [6] and in [7] was “inactive” throughout. The Potency result (in the experiment with Aromatase (Homo sapiens); in experiment [8]; in [9]; in experiment [10]; in [11]; in experiment [12]) was “inactive” in each case. Also, the Potency entry in experiment [13], in experiment [14], in experiment [16] and in [17] was “inactive” in each case. Moreover, the result in experiment [19] was inactive.

Consider `COC(=O)CS`, for which the Potency result (in experiment [1]; in experiment [3]; in [4]; in experiment [5]; in experiment [7]; with Aromatase (Homo sapiens)) was “inactive” throughout. Further, the Potency entry in experiment [8], in experiment [9], in experiment [10], in experiment [11], in experiment [13] and in experiment [14] was “inactive” each time. Also, the Potency entry in experiment [15] and in experiment [17] was “inactive” in each case.

Consider `O=[N+]([O-])c1ccc(Nc2ccc(Nc3ccccc3)c(S(=O)(=O)O)c2)c([N+](=O)[O-])c1`, for which the Potency in [1] is 48.6 µM (active). For the same molecule, the call in experiment [19] was inactive. Further, the Potency entry (in experiment [3]; in the experiment with Aromatase (Homo sapiens); in experiment [9]; in [11]; in experiment [12]; in experiment [13]) was “inactive” each time. Further, the Potency entry in [15], in [16] and in experiment [17] was “inactive” in each case.

In the case of `Oc1cccc(Nc2ccccc2)c1`, the Potency result (in [1]; with Aromatase (Homo sapiens); in experiment [8]; in experiment [9]; in [10]; in experiment [13]) was “inactive” throughout. Moreover, the Potency result in experiment [15], in [16] and in experiment [17] was “inactive” throughout. Moreover, the molecule was classed as inactive in experiment [19]. For the same molecule, the values for the Potency in [4] and in experiment [5] were 57.6 µM [activator] (active) and 25.4 µM (active), respectively.

In the case of `O=C(O)c1ccc(OCCCOc2ccc(C(=O)O)cc2)cc1`, the Potency result (in experiment [1]; in experiment [3]; in experiment [7]; with Aromatase (Homo sapiens); in experiment [8]; in [9]) was “inactive” each time. The Potency entry in experiment [10], in experiment [11], in [13], in experiment [14], in experiment [15] and in [16] was “inactive” in each case.

Consider `CC(=O)OCCN(CCOC(C)=O)c1ccc(N=Nc2ccc([N+](=O)[O-])cc2C#N)cc1`, for which the Potency is 61.1 µM (active) in [18] and 27.3 µM (active) in experiment [8]. Further, in experiment [19], the molecule was called inactive. For the same molecule, the Potency result in [3], in experiment [10], in experiment [11], in experiment [12], in experiment [13] and in experiment [15] was “inactive” throughout. The Potency entry in experiment [16] and in experiment [17] was “inactive” each time.

For the molecule `FC(F)(F)c1ccccc1Cl`, the Potency entry (in experiment [18]; in experiment [3]; in [4]; in [5]; in experiment [7]; with Aromatase (Homo sapiens)) was “inactive” in each case. The Potency result in experiment [8], in [9], in [10], in [11], in experiment [12] and in [13] was “inactive” in each case. The Potency entry in experiment [14], in experiment [15], in [16] and in experiment [17] was “inactive” throughout. The result in experiment [19] was inactive.
